Experimental data as given in PubChem BioAssay AID504832 (National Center for Advancing Translational Sciences (NCATS), 2011).
Among all 310,000 compounds or so, about 18,000 (5.8%) were called active. A call without a number means that no potency is given here. Another 22% or so got no clear call; they are omitted. This is one part of a sample in which actives are shown more often than they occur. Calls come from the whole dose curve; as a rule, active = well fitted inhibition curve with a large enough effect; inconclusive = small, poorly fitted or top-dose-only effect, or another doubt; inactive = no such curve, though single readings can be large or run the other way.

test: Primary qHTS for delayed death inhibitors of the malarial parasite plastid, 48 hour incubation; conditions: P. falciparum luciferase growth in erythrocytes; series mostly up to 28.7 µM
Excerpt: The goal of this screen is to discover new antimalarial compounds that act by inhibiting the development of the apicoplast in the malarial parasite Plasmodium falciparum. The biochemical processes that make this organelle essential for erythrocytic stage parasites are not well understood. However, antibiotics such as azithromycin and tetracycline, which target the apicoplast translational machinery, have a potent antimalarial effect.
We have developed a cell-based assay that measures parasite growth based on the expression of an integrated copy of a firefly luciferase reporter. To detect small molecules that cause this "delayed death" phenotype, erythrocytes infected with the luciferase-expressing parasites were incubated with compounds for either one or two generations, corresponding to 48 and 96 hours, respectively. Compounds that inhibit parasite growth in the second generation, but not the first, should be enriched in antimalarials that target the apicoplast. Growth inhibition is detected by a decrease in luciferase activity.
Assay Provider: David Fidock and Eric Ekland, Columbia University
Keywords: NIH Roadmap, MLPCN, MLI, MLSMR, qHTS, NCGC, qHTS, malaria, luciferase, viability
Four microliters of culture medium (RPMI 1640 with 0.5% w/v Albumax (GIBCO), 24 mM sodium bicarbonate and 10 ug/mL gentamycin) were dispensed by a Multi-drop Combi into white solid 1536-well plates (Grenier) and 23 nL compound was added by a pin tool. Four microliters of infected erythrocytes (2% hematocrit, 0.1% parasitemia final concentration) in culture medium were dispensed and the plates incubated for 48 hours at 37 C in 5% CO2. Two microliters of luciferase detection reagent was added and luminescence was detected by a ViewLux (PerkinElmer) reader.
Potency is the fitted concentration of half-maximal effect.

Compound | Potency | activity change, negative = inhibition
COc1cccc(CSc2nc3nc(C)cc(C)n3n2)c1 | inactive | –
CCN1CCCC1CNC(=O)c1cc2cc(OC)c(OC)cc2[nH]1 (stereo not drawn) | inactive | –
Cc1ccc(C)c(NC(=O)c2ccc3nccnc3c2)c1 | inactive | –
COc1ccc(N2CC(C(=O)N[C@@H](C)C(=O)N3CCCCC3)CC2=O)cc1 (stereo partly drawn) | inactive | –
CC1Cc2ccccc2N1S(=O)(=O)c1cccc(C(=O)NCC(c2ccco2)N2CCCC2)c1 (stereo not drawn) | 11.7 µM (active) | –
COc1ccc(CN2CCC(n3nccc3NC(=O)CCCc3ccccc3)CC2)cc1C | inactive | –
Cc1ccc(C(=O)N2CC(=O)Nc3ccc(F)cc3C2c2ccc(F)cc2)cc1 (stereo not drawn) | inactive | –
N=c1oc2ccccc2cc1C(=O)NCc1ccccc1 | inactive | –
CC(OC(=O)C1CC(=O)N(Cc2ccccc2)C1)C(=O)Nc1ccccc1[N+](=O)[O-] (stereo not drawn) | inactive | –
CC(C)(C)n1nnnc1C(c1ccccc1F)N1CCN(C(=O)c2ccco2)CC1 (stereo not drawn) | inactive | –
O=S(=O)(c1cccc(-c2cn3ccccc3n2)c1)N1CCCC1 | inactive | –
Cc1cccc(C(=O)NCC(=O)OCC(=O)N2CC3(C)CC2CC(C)(C)C3)c1 (stereo not drawn) | inactive | –
CCOc1ccc(N2C(=O)CC(N(CCc3ccc(OC)c(OC)c3)C(=S)Nc3ccccc3)C2=O)cc1 (stereo not drawn) | 10.4 µM (active) | –
O=C(CCNS(=O)(=O)c1cccs1)N1CCN(c2ccc(F)cc2)CC1 | inactive | –
COc1cccc(-c2cc3nc4c(c(N5CCC6(CC5)OCCO6)n3n2)CCCC4)c1 | 2.94 µM (active) | –
CCOc1ccc(-n2c(O)c(/C=N/Nc3nc(C)cc(C)n3)c3ccccc3c2=O)cc1 | 4.15 µM (active) | –
Cc1cccn2c(=O)c3cc(C(=O)NC4CCCCC4)sc3nc12 | inactive | –
CN(C)S(=O)(=O)c1cccc(C(=O)OCC(=O)N2CCCC2=O)c1 | inactive | –
COc1ccc(C(=O)NCC(=O)N/N=C/c2cccnc2)cc1 | inactive | –
CCOC(=O)C1CCN(C(=O)COc2cccc3ccccc23)CC1 | inactive | –
Clc1ccc(C(Cn2ccnc2)OCc2ccsc2Cl)c(Cl)c1 (stereo not drawn) | 4.26 µM (active) | –
COc1ccccc1CNC(=O)c1ccc(N(C)S(=O)(=O)c2ccc(C)cc2)cc1 | inactive | –
Cn1nc(C(F)(F)F)c2cc(C(=O)N3CCOCC3)sc21 | inactive | –
CCCc1nnc(NC(=O)CCC(=O)N2CCN(S(=O)(=O)c3ccc(OC)cc3)CC2)s1 | inactive | –
COc1ccc(OC)c(NC(=O)Cc2cccs2)c1 | inactive | –
CC(C)CCN(C(=O)c1csnn1)C(C(=O)NC1CCCC1)c1ccccc1 (stereo not drawn) | inactive | –

Compound | Potency | activity change, negative = inhibition
COC(=O)c1ccc(NC(=O)c2cc3c(CO)cnc(C)c3oc2=Nc2cccc(C(N)=O)c2)cc1 | inactive | –
Cc1c(CCOC(=O)CC23CC4CC(CC(C)(C4)C2)C3)sc[n+]1Cc1ccc([N+](=O)[O-])cc1 | 2.62 µM (active) | –
COC(=O)c1ccc2ccccc2c1OC1OC(CO)C(O)C(O)C1NC(C)=O (stereo not drawn) | inactive | –
COc1ccccc1OC(C)C(=O)Nc1ccc(S(=O)(=O)Nc2nccs2)cc1 (stereo not drawn) | inactive | –
O=C(CCn1nnc2ccccc21)OCC(=O)c1ccc([N+](=O)[O-])cc1 | inactive | –
Cn1cc(C(=O)NCc2ccccc2F)cn1 | inactive | –
COc1ccc2ccccc2c1/C=N/NC(=O)c1cc(C)[nH]n1 | inactive | –
COc1ccccc1CCNS(=O)(=O)c1cn(C)nc1C | inactive | –
O=C(Cn1nc(CNc2ccc(Cl)cc2)[n+]2c1CCCCC2)c1ccc(Cl)cc1 | 1.04 µM (active) | –
CCN(CC)CCCNC(=O)c1c(O)c2cc(F)cc3c2n(c1=O)C(C)CC3 (stereo not drawn) | inactive | –
Nc1cc(=O)nc(SCc2ccccc2)n1Cc1ccco1 | inactive | –
Nc1nc(SCC(=O)Nc2ccc(Cl)c([N+](=O)[O-])c2)n[nH]1 | inactive | –
O=C1NCC(=O)N(Cc2ccccc2)/C1=C/c1ccccc1 | inactive | –
CCOc1ccc(N2C(=O)CSC2=NC#N)cc1 | inactive | –
CC[C@H]1CN2CCc3cc(OC)c(OC)cc3[C@@H]2C[C@@H]1C[C@H]1NCCc2cc(OC)c(OC)cc21 | 0.0828 µM (active) | –
CCCc1nn(C)c2c(=O)[nH]c(-c3cc(S(N)(=O)=O)ccc3OCC)nc12 | inactive | –
O=C(OCC(=O)N1CCN(C(=O)c2ccco2)CC1)c1cccc(O)c1 | inactive | –
Cn1c(=O)c2c(ncn2CC(COCc2ccccc2Cl)OCc2ccccc2Cl)n(C)c1=O (stereo not drawn) | 8.28 µM (active) | –
COc1ccc(-c2cc(C(=O)N3CCN(Cc4ccc5c(c4)OCO5)CC3)on2)cc1OC | inactive | –
COc1cc(/C=N/Nc2nc3ccccc3s2)ccc1O | inactive | –
C/C(=N/OC(=O)c1c(-c2c(F)cccc2Cl)noc1C)c1cnccn1 | inactive | –
COc1ccc(-c2nnc3n2CCCCC3)cc1 | inactive | –
CCS(=O)(=O)Nc1ccc(C2=NN(C(C)=O)C(c3cccs3)C2)cc1 (stereo not drawn) | inactive | –
COc1ccccc1NC(=O)CSc1nnc(Cc2cccn2C)n1-c1ccc(F)cc1 | 10.4 µM (active) | –
CCCCc1ccc(NC(=O)CN2C(=O)NC(Cc3ccccc3)C2=O)cc1 (stereo not drawn) | inactive | –
CC1CCCN(S(=O)(=O)c2ccc(-c3ccc(=O)[nH]n3)o2)C1 (stereo not drawn) | inactive | –

Compound | Potency | activity change, negative = inhibition
OC(COc1ccc(F)cc1Cl)CN1CCc2ccccc2C1 (stereo not drawn) | inactive | –
CCOc1ccc(-n2c(O)c(/C=N/c3ccnn3Cc3ccncc3)c3ccccc3c2=O)cc1 | inactive | –
O=C(CCn1nnnc1CN1CCOCC1)N1CCC(c2ccccc2Cl)C1 (stereo not drawn) | inactive | –
CC(NC(=O)c1cccc(S(=O)(=O)N2CCc3ccccc3C2)c1)c1ccco1 (stereo not drawn) | inactive | –
O=C(CCl)Nc1ccc(Sc2ccc(NC(=O)CCl)cc2)cc1 | 3.29 µM (active) | –
CCC(C)Sc1nc2c(c(=O)[nH]c(=O)n2C)n1CC(O)COc1cccc2ccccc12 (stereo not drawn) | 10.4 µM (active) | –
N#Cc1cccc(CSc2ncnc(N)n2)c1 | inactive | –
CSc1ccc(CNCCN2CCOCC2)cc1 | inactive | –
CCOc1ccc2nc(N(CCCN(C)C)C(=O)c3ccc(C(=O)c4ccccc4)cc3)sc2c1 | 10.4 µM (active) | –
Cc1ccc(C2Nc3ccccc3C(=O)N2CCN2CCNC2=O)cc1 (stereo not drawn) | inactive | –
COc1cc(N2CCCC2)c(OC)cc1/C=C(/C#N)c1cccc(Br)c1 | 14.7 µM (active) | –
O=C(CSc1nnc2c(n1)[nH]c1ccccc12)NC1CCCCC1 | inactive | –
CCOCC(=O)Nc1sc2c(c1C(=O)OCC)CCCC2 | inactive | –
CCOC(=O)CC1C(=O)NCCN1c1nc2c(C)cccn2c(=O)c1/C=C1\SC(=S)N(C(C)CC)C1=O (stereo not drawn) | 8.28 µM (active) | –
CCCCSCCCNC(=O)C1CCC(CNS(=O)(=O)c2ccc(NC(C)=O)cc2)CC1 (stereo not drawn) | inactive | –
CN1CCN(C(=O)C(=O)c2cn(CC(=O)N3CCCC3)c3ccccc23)CC1 | inactive | –
CC(C)Oc1ccc(CCC(=O)NNC(=S)NCc2ccccc2)cc1 | 1.65 µM (active) | –
COc1ccccc1C(CNC(=O)c1cccc(S(=O)(=O)Nc2ccc(F)cc2)c1)N(C)C (stereo not drawn) | 13.1 µM (active) | –
Cc1ccc(N(Cc2ccccc2O)C(=O)c2ccccc2F)cc1 | 9.28 µM (active) | –
COc1cccc(NC(=O)CSc2nnc(Cc3ccc(OC)c(OC)c3)o2)c1 | inactive | –
CCC(=O)Nc1ccc2nc(C)n(Cc3ccccc3Cl)c(=O)c2c1 | 13.1 µM (active) | –
COCCNC(=O)C(c1ccc(C)o1)N(Cc1cccs1)C(=O)c1snc(C(N)=O)c1N (stereo not drawn) | inactive | –
COc1ccc(NC(=S)NCCN2CCC(C)CC2)cc1 | – | 17.2% [at 5.75 µM] (inactive)
O=C(CCSc1ccccc1)N1CCN(c2ccccc2F)CC1 | inactive | –
Cc1csc(NC(=O)C2CCN(S(=O)(=O)c3ccccc3)CC2)n1 | inactive | –
N#CC1(NC(=O)COC(=O)Cc2n[nH]c(=O)c3ccccc23)CCCCC1 | inactive | –

Compound | Potency | activity change, negative = inhibition
CCOc1ccc(C(=O)CCC(=O)NC2=NCCS2)cc1 | inactive | –
COc1cccc(/C=N/Nc2ccc(Cl)nn2)c1 | inactive | –
COc1ccc(S(=O)(=O)N2CCOCC2)cc1NC(=O)CSc1cc(C)ccc1C | inactive | –
CCOc1ccc(S(=O)(=O)Nc2ccc(OC)nc2)cc1 | inactive | –
CC1CC(C)CN(C(=O)CCNC(=O)Cn2cnc3ccccc3c2=O)C1 (stereo not drawn) | inactive | –
COc1ccc(-n2cc(CN(C)Cc3n[nH]c(=O)[nH]3)c(-c3cccc(F)c3)n2)cc1 | inactive | –
COCCn1c(C)cc(C(=O)COC(=O)CNC(=O)c2ccco2)c1C | inactive | –
NC(=O)c1ccc(CN2CCC(Cc3ccccc3)CC2)cc1 | inactive | –
CCOc1ccc(/C=N\NC(=O)c2c(C)nc3cc(C)ccn23)cc1 | inactive | –
CCOc1ccc2c(c1)c(=O)c(S(=O)(=O)c1ccc(C)cc1)cn2CC | inactive | –
Cn1c(CC(=O)Nc2ccc(F)cc2)nnc1SCC(=O)NC1CCCCC1 | inactive | –
COc1ccc(C2=NS(=O)(=O)N(C)C(C(=O)N(C)Cc3ccccc3)=C2)cc1 | inactive | –
O=S(=O)(c1cccc(Cn2nnc(-c3ccc(F)cc3)n2)c1)N1CCOCC1 | inactive | –
CCOC(=O)c1ccccc1NC(=O)COC(=O)CCC(=O)N1CCOCC1 | inactive | –
CC1CCCCN1C(=S)NCc1ccccc1 (stereo not drawn) | inactive | –
COc1cccc(-c2coc3cc4oc(=O)c(CC(=O)O)c(C)c4cc23)c1 | inactive | –
CCCCN1C(=O)/C(=C2/Sc3ccc(Cl)cc3N2CC)SC1=S | inactive | –
COc1cccc(NC(=O)c2ccccc2N(Cc2ccccc2)S(C)(=O)=O)c1 | inactive | –
CC(C)(CNC(=O)Cc1ccc(Cl)cc1Cl)N1CCOCC1 | inactive | –
COc1ccc(CC(=O)NC2CCSc3ccccc32)cc1OC (stereo not drawn) | inactive | –
CSc1ncccc1C(=O)Nc1ccc(C)cn1 | inactive | –
Cc1onc(-c2ccccc2)c1C(=O)N=C(N)c1ccc(Cl)cc1 | inactive | –
CC1CC(=S)Nc2ccccc2N1Cc1ccccc1 (stereo not drawn) | 10.4 µM (active) | –
COc1ccc(CNC(=O)c2ccc3oc(C(C)C)nc3c2)cc1 | inactive | –
Cc1nn(Cc2ccccc2)c(C)c1NS(=O)(=O)c1ccccc1 | inactive | –
